Assay results from PubChem BioAssay.
Active and inactive are the calls of the source. Unless noted, how the calls were made is not given here.

Legend:
[1] = anti-His antibody binders, primary screen, artefact control for SMM control protein annotation, biochemical, small-molecule microarray, 635 nm fluorescence (AID 1128); settings: anti-His Alexa647 antibody binding, higher = more signal;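 further: score merges feature fluorescence with signal-to-noise for each printed compound spot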
[2] = test system: Human papillomavirus type 1a E7 protein (residues 1-88); test: HPV1a E7 small-molecule binders, primary screen, biochemical, small-molecule microarray, residues 1-88, 635 nm (AID 1129); settings: small-molecule microarray binding, fluorescence 635 nm; higher = more signal
[3] = molecular target: Focal adhesion kinase 1 (Homo sapiens) (UniProt Q05397); test: small-molecule microarray binders of FAK, primary screen, biochemical, 635/667 nm fluorescence, BSA, DTT (AID 1130); settings: PTK2 binding, 635 nm fluorescence, higher = more signal;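 further: composite of spot emission at 667 nm and signal to noise over triplicate slides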
Chain of Focal adhesion kinase 1 (Homo sapiens) (Q05397 whole entry, looked up): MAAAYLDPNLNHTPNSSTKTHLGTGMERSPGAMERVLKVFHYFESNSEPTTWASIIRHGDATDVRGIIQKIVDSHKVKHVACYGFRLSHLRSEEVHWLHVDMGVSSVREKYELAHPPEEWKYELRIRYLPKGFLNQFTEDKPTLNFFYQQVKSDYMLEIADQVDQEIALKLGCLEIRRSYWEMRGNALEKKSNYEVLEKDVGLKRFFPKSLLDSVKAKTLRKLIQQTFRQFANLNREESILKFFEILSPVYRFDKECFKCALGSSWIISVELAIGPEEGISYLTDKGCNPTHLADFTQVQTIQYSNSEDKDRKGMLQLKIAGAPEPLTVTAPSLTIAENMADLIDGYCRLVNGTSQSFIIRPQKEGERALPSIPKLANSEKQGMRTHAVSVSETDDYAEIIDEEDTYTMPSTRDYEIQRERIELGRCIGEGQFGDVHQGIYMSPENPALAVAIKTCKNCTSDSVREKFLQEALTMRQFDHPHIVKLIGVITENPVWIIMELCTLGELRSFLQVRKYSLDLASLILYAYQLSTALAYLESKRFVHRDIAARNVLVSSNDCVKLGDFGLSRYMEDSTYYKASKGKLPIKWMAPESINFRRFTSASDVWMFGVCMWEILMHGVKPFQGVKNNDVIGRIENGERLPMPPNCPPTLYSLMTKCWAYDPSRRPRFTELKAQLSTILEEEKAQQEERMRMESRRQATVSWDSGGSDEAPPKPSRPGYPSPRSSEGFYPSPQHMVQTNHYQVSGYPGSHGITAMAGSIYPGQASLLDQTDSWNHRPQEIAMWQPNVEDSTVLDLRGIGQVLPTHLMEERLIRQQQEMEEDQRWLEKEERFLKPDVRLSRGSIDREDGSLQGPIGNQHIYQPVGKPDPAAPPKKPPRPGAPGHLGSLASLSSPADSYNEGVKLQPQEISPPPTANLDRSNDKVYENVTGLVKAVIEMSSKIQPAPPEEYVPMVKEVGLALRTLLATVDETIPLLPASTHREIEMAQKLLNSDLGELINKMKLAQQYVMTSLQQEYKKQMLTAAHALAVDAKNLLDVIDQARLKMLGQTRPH

[4] = test system: Fibrinogen (Alexa647-labelled); test: fibrinogen binders on compound microarrays, profiling panel, artefact control for SMM control-protein annotation, biochemical, small-molecule microarray, 635/667 nm fluorescence (AID 1131); settings: fibrinogen-A647 binding fluorescence, higher = more signal;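 further: z-score merges 667 nm fluorescence with per-spot signal-to-noise over triplicate slides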
[5] = molecular target: Follistatin (Homo sapiens) (UniProt P19883); test: follistatin binders on small-molecule microarrays, primary screen, biochemical, small-molecule microarray, 635/667 nm fluorescence (AID 1132); settings: FST binding, 635 nm fluorescence, higher = more signal
Chain of Follistatin (Homo sapiens) (P19883 whole entry, looked up): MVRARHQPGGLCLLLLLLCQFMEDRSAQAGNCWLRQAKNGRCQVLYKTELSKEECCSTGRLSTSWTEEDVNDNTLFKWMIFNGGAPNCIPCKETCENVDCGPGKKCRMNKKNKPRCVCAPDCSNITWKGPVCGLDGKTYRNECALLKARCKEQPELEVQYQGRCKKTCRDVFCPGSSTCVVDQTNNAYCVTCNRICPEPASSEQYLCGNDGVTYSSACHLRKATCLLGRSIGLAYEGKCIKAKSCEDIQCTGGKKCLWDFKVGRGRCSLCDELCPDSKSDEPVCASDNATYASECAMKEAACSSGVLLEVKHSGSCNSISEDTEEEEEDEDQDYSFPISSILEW

[6] = molecular target: Fibroblast growth factor 2 (Homo sapiens) (UniProt P09038); test: FGF2 binders on small-molecule microarrays, primary screen, biochemical, small-molecule microarray, 635/667 nm fluorescence (AID 1133); settings: small-molecule microarray binding, FGF2, fluorescence 635/667; higher = more signal
Chain of Fibroblast growth factor 2 (Homo sapiens) (P09038 whole entry, looked up): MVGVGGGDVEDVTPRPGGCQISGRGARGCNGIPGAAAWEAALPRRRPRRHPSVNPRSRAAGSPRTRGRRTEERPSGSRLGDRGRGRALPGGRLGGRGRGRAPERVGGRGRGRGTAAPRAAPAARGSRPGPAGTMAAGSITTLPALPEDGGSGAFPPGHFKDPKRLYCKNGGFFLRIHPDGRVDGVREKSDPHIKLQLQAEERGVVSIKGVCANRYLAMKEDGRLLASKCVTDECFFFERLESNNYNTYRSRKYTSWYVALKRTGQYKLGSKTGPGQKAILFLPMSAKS

[7] = mitochondrial membrane potential change in A549 cells, profiling panel, cell-based, JC-1 fluorescence, basal, 24 h, 100 nL (AID 1138); settings: higher = more signal;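 further: A549 lung adenocarcinoma cells under basal conditions with no added stimulus; test concentration not given here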
[8] = test system: Lefty1; test: Lefty1 binders on small-molecule microarrays, primary screen, biochemical, small-molecule microarray, 635/667 nm fluorescence (AID 1139); settings: small-molecule microarray binding, fluorescence 635/667; higher = more signal
[9] = test system: wheat germ agglutinin (Triticum aestivum), Alexa647-labelled; test: wheat germ agglutinin binders on compound microarrays, profiling panel, artefact control for SMM control-protein annotation, biochemical, small-molecule microarray, 635/667 nm fluorescence (AID 1140); settings: WGA-A647 binding, 635 nm fluorescence, higher = more signal;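 further: score merges 667 nm feature emission with signal to noise over triplicate slides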
[10] = molecular target: Luciferin 4-monooxygenase (Photinus pyralis) (UniProt P08659); test: firefly luciferase enzyme inhibitors, primary screen, biochemical, luminescence, purified enzyme, 2006 set (AID 1141); settings: SteadyGlo luminescence, 30 min, higher = more signal, called active from +8 up or from −8 down;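 further: cell-free assay with purified firefly luciferase at 100 ng per well in PBS; test concentration not given here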
Chain of Luciferin 4-monooxygenase (Photinus pyralis) (P08659 whole entry, looked up): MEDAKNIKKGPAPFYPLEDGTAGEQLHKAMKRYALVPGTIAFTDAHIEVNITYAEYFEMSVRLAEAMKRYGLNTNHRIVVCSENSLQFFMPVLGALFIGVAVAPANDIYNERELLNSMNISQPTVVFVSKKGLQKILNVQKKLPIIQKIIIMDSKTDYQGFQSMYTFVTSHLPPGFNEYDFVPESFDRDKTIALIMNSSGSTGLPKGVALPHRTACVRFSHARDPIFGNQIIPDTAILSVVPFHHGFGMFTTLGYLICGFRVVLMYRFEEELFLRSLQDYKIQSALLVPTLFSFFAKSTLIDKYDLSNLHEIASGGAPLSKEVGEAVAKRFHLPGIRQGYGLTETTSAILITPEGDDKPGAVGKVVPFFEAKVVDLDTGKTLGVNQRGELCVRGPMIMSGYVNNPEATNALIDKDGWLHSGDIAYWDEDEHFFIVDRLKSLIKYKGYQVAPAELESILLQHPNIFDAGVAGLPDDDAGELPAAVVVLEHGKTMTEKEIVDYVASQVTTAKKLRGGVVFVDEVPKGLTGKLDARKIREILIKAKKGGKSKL

[11] = test system: Wnt5a (protein binding on small-molecule microarray); test: Wnt5a binders on small-molecule microarray, primary screen, biophysical, 635/667 nm fluorescence (AID 1142); settings: 635 nm fluorescence, higher = more signal;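 further: fluorescence read at 667 nm with signal to noise per printed feature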
[12] = cell viability in Huh7 cells, primary screen, cytotoxicity control for HCV replication inhibitor project, CellTiter-Glo luminescence, basal, 48 h (AID 1143); settings: Huh7 HCV replicon, higher = more signal, called active from +8 up or from −8 down;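 further: Huh7 hepatoma cells carrying a hepatitis C replication reporter with no stimulus; test concentration not given here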
[13] = P. aeruginosa biofilm formation inhibitors, primary screen, PAO1 strain, BacTiter-Glo luminescence, LB-PBS (AID 1144); settings: 12 h, higher = more signal
[14] = CREB reporter modulators without forskolin, primary screen, cell-based, PC12, CRE-LacZ reporter, unstimulated (AID 1145); settings: no forskolin, luminescence, 4.5 h, higher = more signal, called active from +8 up or from −8 down
[15] = CREB reporter modulators under forskolin, primary screen, cell-based, PC12, CRE-LacZ reporter, forskolin-stimulated (AID 1146); settings: luminescence, 4.5 h, higher = more signal, called active from +8 up or from −8 down;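 further: PC12 cells with 6xCRE LacZ reporter stimulated by forskolin 10 µM; beta-galactosidase reporter signal reflecting CREB driven transcription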
[16] = molecular target: Streptavidin (Streptomyces avidinii) (UniProt P22629); test: streptavidin binders on small-molecule microarray, primary screen, artefact control for SMM compound annotation, biophysical, 635/667 nm fluorescence (AID 1147); settings: streptavidin binding, higher = more signal;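 further: signal reflects streptavidin binding to arrayed compounds as a control protein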
Chain of Streptavidin (Streptomyces avidinii) (P22629 whole entry, looked up): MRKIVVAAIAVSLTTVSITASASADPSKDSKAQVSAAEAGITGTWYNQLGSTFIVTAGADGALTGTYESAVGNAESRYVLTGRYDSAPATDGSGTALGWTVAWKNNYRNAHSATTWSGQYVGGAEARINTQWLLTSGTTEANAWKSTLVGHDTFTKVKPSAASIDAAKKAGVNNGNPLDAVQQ

[17] = small-molecule binders of probe aInhba, primary screen, biochemical, small-molecule microarray, 635/667 nm fluorescence (AID 1148); settings: higher = more signal;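 further: score merges 667nm spot fluorescence with signal-to-noise for antibody binding to printed compounds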
[18] = molecular target: Torsin-1A (Homo sapiens) (UniProt O14656); test: torsin A binders from cell lysate, primary screen, small-molecule microarray, wild-type, 635/667 nm (AID 1149); settings: COS7 hTOR1A-WT lysate, 635 nm fluorescence, higher = more signal
Chain of Torsin-1A (Homo sapiens) (O14656 whole entry, looked up): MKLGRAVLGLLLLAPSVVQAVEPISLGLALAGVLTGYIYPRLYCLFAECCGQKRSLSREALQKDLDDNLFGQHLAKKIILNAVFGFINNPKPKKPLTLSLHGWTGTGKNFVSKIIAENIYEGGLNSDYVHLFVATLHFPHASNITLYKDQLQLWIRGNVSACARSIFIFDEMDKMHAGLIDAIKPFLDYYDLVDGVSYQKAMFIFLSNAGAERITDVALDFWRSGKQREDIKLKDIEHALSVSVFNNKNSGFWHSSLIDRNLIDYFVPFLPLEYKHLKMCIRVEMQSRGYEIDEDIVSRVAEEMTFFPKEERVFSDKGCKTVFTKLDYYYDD

[19] = molecular target: Torsin-1A (Homo sapiens) (UniProt O14656); test: small-molecule binders of mutant TOR1A in lysate, primary screen, cell lysate, small-molecule microarray, COS7 lysate, 635/667 nm fluorescence (AID 1150); settings: COS7 hTOR1A mutant lysate, 635 nm fluorescence, higher = more signal;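 further: score pools 667 nm emission and signal to noise measuring lysate protein binding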
[20] = test system: Sonic hedgehog protein (Shh); test: small-molecule binders of Shh protein, primary screen, biochemical, small-molecule microarray, 635/667 nm fluorescence (AID 1151); settings: small-molecule microarray binding, 635 nm fluorescence; higher = more signal;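 further: Shh protein binding to compounds spotted on small-molecule microarray slides; score combines spot fluorescence intensity with signal-to-noise across triplicate slides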

| Compound | composite z-score [1] | composite z-score [2] | composite z-score [3] | composite z-score [4] | composite z-score [5] | composite z-score [6] | z-score [7] | composite z-score [8] | composite z-score [9] | z-score [10] | composite z-score [11] | z-score [12] | z-score [13] | z-score [14] | z-score [15] | composite z-score [16] | composite z-score [17] | composite z-score [18] | composite z-score [19] | composite z-score [20] |
| --- | --- | --- | --- | --- | --- | --- | --- | --- | --- | --- | --- | --- | --- | --- | --- | --- | --- | --- | --- | --- |
| O=C1O[C@@H](c2ccccc2)[C@@H](c2ccccc2)N2[C@@H](c3ccc(O)cc3)[C@]3(C(=O)Nc4ccc(C#CC5(O)CCCCCC5)cc43)[C@@H](C(=O)NC[C@H](O)c3ccccc3)[C@H]12 | 0.326 | 0.899 | 0.551 | 0.151 | -0.538 | -0.322 | -1.31 | -0.218 | 0.297 | 0.27 (inactive) | 0.0895 | -1.42 (inactive) | -0.144 (inactive) | -0.606 (inactive) | -0.448 (inactive) | -0.508 | -0.0221 | 0.0581 | -0.135 | 0.217 |
| C=CC[C@]1(C(=O)NCCN2CCOCC2)N=C(c2ccc(OCCCO)cc2)O[C@H]1c1ccccc1CN=[N+]=[N-] | 0.625 | 1.18 | -0.319 | 0.636 | 1.46 | 1.68 | 2.52 | 0.0118 | 1.03 | -1.37 (inactive) | 1.08 | -0.933 (inactive) | 0.81 (inactive) | 2.01 (inactive) | -0.784 (inactive) | -0.422 | -0.374 | 1.39 | 1.11 | 0.284 |
| CC(C)C[C@@H]1NC(=O)[C@@H]2C[C@H](C(=O)NCCCCCN)[C@H](c3ccc(O)cc3)N2C1=O | 0.854 | 1.15 | 0.269 | 0.761 | 1.43 | 1.66 | -0.188 | 1.3 | 0.899 | -0.348 (inactive) | 0.329 | -0.079 (inactive) | -0.422 (inactive) | 0.411 (inactive) | 0.437 (inactive) | 1.01 | -0.171 | 0.457 | 0.465 | 2.04 |
| CN1C(=O)C2C=CC(C(O)c3ccc(F)cc3)N(Nc3ccccc3)C2C1=O (stereo not given) | 2.27 | 1.14 | 1.04 | 0.802 | 0.576 | -0.319 | -0.575 | 0.253 | 0.0088 | -0.112 (inactive) | -0.126 | 0.457 (inactive) | -0.293 (inactive) | 0.0535 (inactive) | 0.754 (inactive) | 0.473 | 0.203 | -0.319 | 0.363 | 0.137 |
| CC(C)C(CO)N1C(=O)[C@@H]2C3C(=O)OCCC/C=C\[C@H]3OC23C=CCN(C(C)(C)C)C(=O)[C@@H]13 (stereo not given in full) | -0.539 | -0.768 | -0.147 | -2.19 | -0.895 | -0.363 | -0.0938 | -0.404 | -1.04 | -0.197 (inactive) | -0.0407 | -0.162 (inactive) | 1.19 (inactive) | -0.0778 (inactive) | -0.205 (inactive) | -0.542 | -0.231 | 0.16 | 0.3 | 0.5 |
| Cc1ccc(S[C@]2(C(=O)O)CC(=O)N(Cc3cc(C(F)(F)F)cc(C(F)(F)F)c3)[C@@H]2c2ccc(CO)cc2)cc1 | -1.45 | -0.889 | -0.194 | -0.84 | -1.22 | -0.897 | -0.389 | -1.66 | -1.31 | -0.0278 (inactive) | -0.256 | 0.0756 (inactive) | -0.00769 (inactive) | 0.621 (inactive) | 0.573 (inactive) | -0.882 | -0.128 | -0.272 | -0.62 | -1.26 |
| CO[C@H]1O[C@H](CO)[C@@H](OC(=O)Nc2ccc3c(c2)OCO3)[C@H](OC(=O)c2cc3ccccc3[nH]2)[C@H]1OC(=O)c1cc2ccccc2[nH]1 | 0.935 | -0.174 | 0.622 | -0.3 | 0.372 | 0.791 | -1.56 | 0.366 | -0.0971 | -2.78 (inactive) | 0.0957 | -2.92 (inactive) | -1.37 (inactive) | 1.03 (inactive) | -1.29 (inactive) | 0.483 | -0.128 | 0.103 | -0.214 | 0.458 |
| COCCOC(=O)N1C(=O)[C@@]2(c3cc(C#CCCO)ccc31)[C@H](c1ccccc1OCCO)N1[C@H](c3ccccc3)[C@H](c3ccccc3)OC(=O)[C@H]1[C@@H]2C(=O)Nc1nc2ccccc2s1 | 2.09 | 1.2 | 0.771 | 0.733 | 1.07 | 0.957 | -2.27 | 0.932 | 1.24 | -0.499 (inactive) | 0.138 | -0.99 (inactive) | 0.564 (inactive) | -0.467 (inactive) | 0.428 (inactive) | 0.284 | 0.107 | 0.691 | 0.568 | 1.66 |
| CCOC(=O)c1ccc(NC(=O)O[C@H]2[C@H](OC(=O)Nc3ccc4c(c3)OCO4)[C@H](OC(=O)Nc3ccc4c(c3)OCO4)[C@@H](OC)O[C@@H]2CO)cc1 | 1.73 | 1.26 | 0.812 | 1.01 | 1.38 | 1.42 | -0.551 | 1.24 | 0.743 | -9.03 (active) | 0.662 | -2.23 (inactive) | 1.55 (inactive) | 0.0918 (inactive) | -0.195 (inactive) | 0.245 | 0.386 | 0.807 | 0.505 | 1.76 |
| O[C@@H](Cc1ccccc1)[C@@H](/C=C/C1CC1)N(CC#Cc1ccccc1)Cc1cccc(Cl)c1 | -0.156 | -0.429 | -0.0816 | -0.6 | -1.19 | -1.43 | 0.513 | -0.954 | 0.197 | 0.466 (inactive) | -0.501 | -1.09 (inactive) | -0.94 (inactive) | 2.04 (inactive) | -0.295 (inactive) | -0.679 | -0.302 | -0.662 | -0.976 | -1.03 |
